Screening results deposited in PubChem BioAssay by The Scripps Research Institute Molecular Screening Center.
In the library only some 3.3% were active in any assay of this set; here they are far more common.
ABHD5 PLIN5 PPI: ABHD5-PLIN5 protein interaction inhibition | Q00G26+Q8WTS1 | Split G. princeps luciferase complementation, luminescence, 4 h | inhibition, % at 4 µM | AID 602281 | 360,000 compounds, 0.78% hits;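 active = inhibition above the mean inhibition across every tested compound plus 3 SD, cut at about 22% in these data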
TLR9-MyD88 block: TLR9-MyD88 interaction inhibition; Q9NR96+Q99836; inhibition, % at 4.98 µM; CHO BLA complementation TLR9-MyD88, CCF4 FRET ratio; 340,000 compounds, 0.21% hits;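 active = inhibition above the mean over all tested compounds plus 3 SD, cut at about 21% in these data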
NOD2-RIPK2 inh: NOD2-RIPK2 protein interaction inhibition; 360,000 compounds, 0.38% hits; O43353; CHO BLA complementation NOD2-RIPK2, CCF4 ratio; inhibition, % at 4.98 µM; in the data active = inhibition above about 21%
TLR4 MyD88 comp: inhibitors of human TLR4-MyD88 binding | O00206+Q99836 | HeLa CL3-4 TLR4/MyD88 BLA complementation, FRET ratio | inhibition, % at 8.4 µM | 200,000 compounds, 0.18% hits; in the data active = inhibition above about 25%
Target sequence (O00206 whole entry, looked up): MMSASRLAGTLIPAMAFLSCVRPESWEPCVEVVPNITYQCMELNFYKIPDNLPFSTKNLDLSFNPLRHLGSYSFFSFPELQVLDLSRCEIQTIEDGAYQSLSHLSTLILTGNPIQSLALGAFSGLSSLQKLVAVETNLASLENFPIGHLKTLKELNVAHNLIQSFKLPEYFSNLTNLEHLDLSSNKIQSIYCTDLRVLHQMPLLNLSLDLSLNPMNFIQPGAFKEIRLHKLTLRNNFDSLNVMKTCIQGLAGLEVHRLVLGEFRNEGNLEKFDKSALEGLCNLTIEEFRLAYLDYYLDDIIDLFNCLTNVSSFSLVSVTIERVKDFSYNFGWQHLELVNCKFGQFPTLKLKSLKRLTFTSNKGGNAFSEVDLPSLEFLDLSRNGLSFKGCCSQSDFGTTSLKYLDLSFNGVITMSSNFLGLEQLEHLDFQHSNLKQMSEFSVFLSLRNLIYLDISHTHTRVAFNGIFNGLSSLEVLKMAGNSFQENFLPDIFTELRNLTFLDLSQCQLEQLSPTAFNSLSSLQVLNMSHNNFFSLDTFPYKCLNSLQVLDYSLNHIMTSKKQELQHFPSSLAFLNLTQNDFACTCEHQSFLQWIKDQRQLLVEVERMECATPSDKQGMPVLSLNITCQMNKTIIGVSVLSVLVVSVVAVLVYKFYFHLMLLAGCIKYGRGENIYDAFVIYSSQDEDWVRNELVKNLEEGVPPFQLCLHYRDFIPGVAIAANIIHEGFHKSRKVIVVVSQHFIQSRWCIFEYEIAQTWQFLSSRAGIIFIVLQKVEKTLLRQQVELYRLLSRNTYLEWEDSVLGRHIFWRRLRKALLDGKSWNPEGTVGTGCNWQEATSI
Target sequence (Q99836 whole entry, looked up): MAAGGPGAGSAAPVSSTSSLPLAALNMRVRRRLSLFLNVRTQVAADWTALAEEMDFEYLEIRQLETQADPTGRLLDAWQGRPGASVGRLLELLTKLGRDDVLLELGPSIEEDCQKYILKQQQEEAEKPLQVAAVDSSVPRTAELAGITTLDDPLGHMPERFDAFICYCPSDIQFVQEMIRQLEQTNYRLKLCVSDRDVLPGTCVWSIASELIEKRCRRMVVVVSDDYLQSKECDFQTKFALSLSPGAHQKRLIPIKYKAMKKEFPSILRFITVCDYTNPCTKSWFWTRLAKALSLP
rCAG binder: r(CAG) repeat RNA binding; AID 651821; TO-PRO-1 dye displacement fluorescence; inhibition, % at 3 µM; 370,000 compounds, 1.3% hits;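 active = inhibition above the plate cutoff, the mean of all test compounds on that plate plus 3 SD, cut at about 35% in these data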;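 note: higher means more dye released from RNA so lower well fluorescence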
PRMT1 inh: blocks human protein arginine methyltransferase 1; Q99873; recombinant PRMT1, activity-based probe fluorescence polarization; inhibition, % at 2.79 µM; 370,000 compounds, 1.3% hits;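 active = inhibition above about 21% made by adding two undisclosed values, limit read from the data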
Large screens that a line does not name were inactive; ! = not active in a repeat.

COc1cc(OC)cc(-c2noc(-c3csc([C@@H]4O[C@H](CO)[C@H](O)[C@H](O)[C@H]4O)n3)n2)c1	none (no result: TLR9-MyD88 block, TLR4 MyD88 comp)
N#Cc1c(N)sc2c1CCCCCC2	PRMT1 inh 21
COc1cc(NC(=O)c2cc3ccccc3cc2O)c(OC)cc1Cl	rCAG binder 47 (no result: TLR4 MyD88 comp)
COc1ccc(C(=O)/C=C/c2ccccc2F)c(OC(=O)c2ccc([N+](=O)[O-])cc2)c1	ABHD5 PLIN5 PPI 28
CC(C)(C)c1ccc(NC(=O)CSc2n[nH]c(=O)n2C2CC2)cc1	none (no result: TLR4 MyD88 comp)
CC(C)c1cc2c(c(O)c1O)[C@@]13CCCC(C)(C)C1CC2OC3=O (some centres not stated)	PRMT1 inh 36 (no result: TLR4 MyD88 comp)
Cn1nnc2sc3c(c2c1=O)CCCC3	PRMT1 inh 22
COc1cc(NC(=O)c2ccc(NS(=O)(=O)c3c(C)noc3C)cc2)cc(OC)c1	none
COc1cccc(C2=CC(c3ccc(C)cc3)n3ncnc3N2)c1 (configuration not stated)	none (no result: ABHD5 PLIN5 PPI, TLR9-MyD88 block, NOD2-RIPK2 inh, rCAG binder, PRMT1 inh)
COC(=O)CNC(=O)CSc1nc2c(sc(=S)n2-c2ccccc2)c(=O)[nH]1	none (no result: TLR4 MyD88 comp)
COc1ccc(N2CCN(C(=O)COC(=O)COc3cc(C)cc(C)c3)CC2)cc1	none (no result: TLR4 MyD88 comp)
COC(=O)[C@H](C(C)C)N1Cc2nnn(Cc3ccccc3)c2C=CS1(=O)=O	none (no result: ABHD5 PLIN5 PPI, TLR9-MyD88 block, NOD2-RIPK2 inh, TLR4 MyD88 comp)
CCCc1ccc(C(O)c2ncc(-c3ccccc3F)[nH]2)cc1 (configuration not stated)	none (no result: TLR9-MyD88 block, TLR4 MyD88 comp)
CN(C)c1ccc(N/C=C/C(=O)c2ccccc2)cc1	PRMT1 inh 22
CCOC(=O)C1=C(C)N(c2ccc(OC)cc2)C(=O)/C1=C\c1ccc(O)c(OCC)c1	PRMT1 inh 32 (no result: TLR4 MyD88 comp)
O=C(O)c1ccccc1-c1ccccc1C(=O)Nc1ccccc1	none
COc1ccc(OC)c2c1C(=O)c1ccccc1C2=O	PRMT1 inh 52 (no result: ABHD5 PLIN5 PPI, TLR9-MyD88 block, NOD2-RIPK2 inh)
CCCCC(=O)NC(c1ccc(Cl)cc1)c1ccc2cccnc2c1O (configuration not stated)	ABHD5 PLIN5 PPI 22 (no result: TLR4 MyD88 comp)
Cc1cc2nc(-c3ccccc3)c(Cc3cccc(Cl)c3)n2c(C)c1Br	rCAG binder 52 (no result: TLR9-MyD88 block, TLR4 MyD88 comp)
CCOC(=O)c1cnc[nH]c1=O	ABHD5 PLIN5 PPI 22 (no result: TLR4 MyD88 comp)
Cc1ccc(S(=O)(=O)OCC(=O)Nc2ccc(C(=O)O)c(O)c2)cc1	rCAG binder 40, PRMT1 inh 21 (no result: TLR4 MyD88 comp)
O=C(Nc1ccccc1C(=O)NCc1cccnc1)c1ccc(Cl)cc1Cl	none
CCC(Oc1ccccc1)C(=O)NCCOC (configuration not stated)	PRMT1 inh 22
O=C(CSc1nc2scc(-c3ccco3)c2c(=O)n1-c1ccccc1)NCC1CCCO1 (configuration not stated)	ABHD5 PLIN5 PPI 56
CCOC(=O)c1cccc(NC(=S)NC(=O)c2cccnc2)c1	PRMT1 inh 22 (no result: TLR4 MyD88 comp)
CC(C)n1c(=O)nc(-c2ccccc2)c2cc3c(cc21)OCO3	none (no result: TLR4 MyD88 comp)
Cc1cccc(C(=O)Nc2c(-c3ccccc3)nc3ncccn23)c1	none (no result: ABHD5 PLIN5 PPI, TLR9-MyD88 block, NOD2-RIPK2 inh, TLR4 MyD88 comp)
CCN1CCN(Cc2ccc(NC(=O)c3ccc(C)c(NC(=O)C(=O)c4c[nH]c5ccccc45)c3)cc2C(F)(F)F)CC1	ABHD5 PLIN5 PPI 30! (no result: TLR4 MyD88 comp)
Cc1cc(=O)[nH]c(SCC(=O)Nc2ccc(N3CCCCC3)cc2)n1	none (no result: TLR4 MyD88 comp)
CC(C)C(=O)NC(c1ccco1)c1ccc2cccnc2c1O (configuration not stated)	none
O=S(=O)(Nc1ccc(-c2nc3cccnc3s2)cc1)c1cccs1	none
C[C@H]1COc2cc(Br)ccc2S(=O)(=O)N1Cc1cn(Cc2ccc(Br)cc2)nn1	none (no result: ABHD5 PLIN5 PPI, TLR9-MyD88 block, NOD2-RIPK2 inh, TLR4 MyD88 comp)
Cc1c(Cl)cccc1NC(=O)CSc1nncn1-c1ccccn1	PRMT1 inh 24 (no result: TLR4 MyD88 comp)
CCC(=O)c1ccc(OCc2cn(CC(=O)c3ccc(O)cc3)nn2)cc1	none (no result: TLR4 MyD88 comp)
OCC1OC(n2cnc3c(=S)nc[nH]c32)CC1O (configuration not stated)	PRMT1 inh 21 (no result: TLR4 MyD88 comp)
CC(=O)C(Sc1nn(C)c(=S)s1)C(=O)Nc1ccccc1 (configuration not stated)	PRMT1 inh 24
COc1ccc(-n2c(SCC(=O)C(C)(C)C)nc3c(sc(=S)n3-c3ccccc3)c2=O)c(OC)c1	none (no result: TLR4 MyD88 comp)
Cc1c(C(=O)NNc2cc(=O)n(C)c(=O)n2C)cccc1[N+](=O)[O-]	PRMT1 inh 23
CCn1c(=N)c(S(=O)(=O)c2ccc(Cl)cc2)cc2c(=O)n3ccccc3nc21	none (no result: ABHD5 PLIN5 PPI, TLR9-MyD88 block, NOD2-RIPK2 inh, rCAG binder, PRMT1 inh)
Cc1ccc(CNc2ncnc3ccc(-c4ccc(CO)o4)cc23)o1	PRMT1 inh 25 (no result: TLR9-MyD88 block, TLR4 MyD88 comp)
COc1ccc(-c2cc(-c3n[nH]c(=S)n3-c3cc(OC)ccc3OC)[nH]n2)cc1	PRMT1 inh 25
CC(C)c1noc2ncc(C(=O)c3cc(Cl)cc(Cl)c3O)cc12	rCAG binder 47
OCC[C@@H]1C[C@H](O)[C@@H](O)[C@]2(CCCO2)O1	none (no result: TLR4 MyD88 comp)
C[C@H](CO)N1C[C@H](C)[C@@H](CN(C)Cc2ccccc2)Oc2c(NS(=O)(=O)c3cn(C)cn3)cccc2C1=O	none (no result: TLR4 MyD88 comp)
CCn1c(CCNC(=O)c2cccs2)nnc1SCC(=O)c1ccc(OC)cc1	PRMT1 inh 22
CCCn1c(NC(=O)CN2C(=O)NC3(CCCCC3)C2=O)nc2ccccc21	none (no result: TLR4 MyD88 comp)
Cc1ccc(C)c(/C=N/n2cc(-c3ccccc3)[nH]c2=S)c1	PRMT1 inh 24
O=C(O)c1ccc(COc2ccc3ccccc3c2/C=C2/NC(=O)N(c3ccccc3)C2=O)cc1	rCAG binder 74
O=C(NCCN1CCOCC1)c1cccc(NS(=O)(=O)c2ccc(Br)cc2)c1	none (no result: TLR4 MyD88 comp)
CCCCCCSC1=C(C#N)C(=O)NC2(CCCCC2)S1	rCAG binder 70
C=CCn1c(O)c(C2=c3ccccc3=NC2=O)sc1=Nc1ccc(O)cc1	none (no result: TLR4 MyD88 comp)
COCOCCn1cc(CN2CCS(=O)(=O)N(Cc3ccc(-c4ccccc4)cc3)C(C(C)C)C2=O)nn1 (configuration not stated)	none (no result: TLR4 MyD88 comp)
Cn1c(=O)c(Nc2ccc(Cl)cc2)c2c3c(cccc31)C(=O)c1ccccc1-2	PRMT1 inh 93 (no result: ABHD5 PLIN5 PPI, TLR9-MyD88 block, NOD2-RIPK2 inh)
Cc1ccc(-n2nc3ccc(NC(=S)NC(=O)/C=C/c4ccco4)cc3n2)cc1	none
CCCn1nc(NS(C)(=O)=O)c2cc3cccc(C)c3nc21	none
COc1ccc(NC(=O)CN(C)CC(=O)Nc2sc3c(c2C#N)CCC3)cc1	none (no result: TLR4 MyD88 comp)
NC(=S)N=Nc1c(O)cc(O)c2[nH]c(=O)ccc12	ABHD5 PLIN5 PPI 29, PRMT1 inh 70 (no result: TLR4 MyD88 comp)
O=C1Nc2ccc(F)cc2C12OCCO2	none (no result: TLR4 MyD88 comp)
CCCC[C@@H]1Cc2[nH][nH]c(=O)c2[C@@H](c2ccc(Cl)cc2)O1	ABHD5 PLIN5 PPI 23 (no result: TLR9-MyD88 block, TLR4 MyD88 comp)
COc1ccc(Cl)cc1-n1c(=S)sc2c(=O)[nH]c(SCC(=O)C(C)(C)C)nc21	rCAG binder 84 (no result: TLR4 MyD88 comp)
